Bioassay records: PubChem, National Center for Advancing Translational Sciences (NCATS)
The list is not random: actives were taken first. Their share in the collection is about 19%.
KB-V1 cytotox: KB-V1 MDR subline cytotoxicity. KB-V1 MDR cells viability, CellTiter-Glo, 72 h. 400,000 tested, 3.4% active. Potency, µM (top dose mostly 46.1 µM), most hits filed as cytotoxic; further: nearly all actives have a fitted effect of over 60% in size
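Cytotoxicity via CellTiter-Glo luminescence after 72 h compound exposure at 37 degrees C. Cells: drug-selected KB-V1 line, DMEM phenol-red free plus 10% FBS. Compounds tested at multiple concentrations; normalized data fitted to concentration-effect curves.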
TDP1 cell noCPT: qHTS for Inhibitors of human tyrosyl-DNA phosphodiesterase 1 (TDP1): qHTS in cells in absence of CPT | DT40 Tdp1-/- hTDP1 cells, no CPT, ATP luminescence, 48 h | Potency, µM (doses to about 46.2 µM), without a hit: top-dose activity change, negative = growth inhibition, hits mostly inhibitors | 420,000 tested, 15% active | AID 686978, 2013; further: nearly all actives have a fitted effect of over 55% in size
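Luminescent ATP content (CellTiter-Glo) served as the growth readout. Knockout chicken DT40 cells expressing human TDP1 were exposed to compounds without camptothecin for a minimum 48 hr at 37 °C.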
HT1080 IDH1KD tx: HT-1080 IDH1 knockdown cell toxicity (counter line); HT-1080 IDH1 knockdown viability, ATP luminescence, 48 h; Potency, µM (doses to about 46.1 µM), for the others: top-dose activity, negative = toxicity, most hits filed as cytotoxic; 360,000 tested, 2% active; AID 686971;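 further: 0% = DMSO wells and -100% = cell-free medium wells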
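Viability of IDH1-knockdown HT-1080 fibrosarcoma cells was assessed by CellTiter-Glo after 48 h at 37 °C with titrated compound; concentration-effect curves were classified by fit quality and response size.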
HT1080-NT tox: kills 2HG-producing HT-1080-NT fibrosarcoma cells; HT-1080-NT fibrosarcoma viability, CellTiter-Glo ATP luminescence, 48 h; Potency, µM (titrated, usually from 46.1 µM), for inactives: at the top dose activity, negative = less viability, actives largely listed as cytotoxic; 360,000 tested, 1.6% active; AID 686970;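 further: NT is the 2HG producing partner of a matched IDH1 knockdown line; 0% = DMSO-treated cells and -100% = media-only wells without cells; nearly all actives have a fitted effect of over 55% in size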
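A 48-hour cytotoxicity screen used HT-1080-NT cells plated 2 hours before compound delivery. ATP-based CellTiter-Glo luminescence measured viability, normalized to DMSO and no-cell controls.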
DT40 TDP1 CPT: growth inhibition of DT40 Tdp1-/-;hTDP1 cells with camptothecin (screen for TDP1 inhibitors). chicken DT40 Tdp1-/-;hTDP1 cells + 20 nM CPT, ATP luminescence, 48 h. Potency, µM (top dose mostly 46.2 µM), for inactives: at the top dose activity change, negative = growth inhibition, hits mostly inhibitors. 420,000 tested, 12% active. AID 686979; further: nearly all actives have a fitted effect of over 55% in size
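Chicken DT40 Tdp1-/- cells stably complemented with human TDP1 were seeded at 400 cells/well in medium containing 20 nM camptothecin, exposed to pin-transferred compounds, and grown at 37 °C for at least 48 hr. Viability was read as ATP luminescence.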
KB-3-1 cytotox: kills parental KB-3-1 adenocarcinoma cells. KB-3-1 viability, CellTiter-Glo ATP luminescence, 72 h. 400,000 tested, 1.4% active. Potency, µM (titrated, usually from 46.1 µM), usual class: cytotoxic; further: nearly all actives have a fitted effect of over 60% in size
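Multi-concentration cytotoxicity screen in KB-3-1 cells grown in DMEM lacking phenol red with 10% FBS. After 72 h at 37 °C with compound, ATP-dependent luminescence was recorded.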
Starred values were filed as active, the others as inactive; i = inactive; ? = inconclusive; nt = not tested or not shown. The call rests on the fitted dose curve; in most records, active means well fitted curve in the direction sought with a large enough effect; inconclusive means small, poorly fitted or top-dose-only effect, or another doubt; inactive means no such curve, though single readings can be large; an effect the other way counts as inactive or inconclusive. Unless noted, on the % scale 0 is the no-effect control and ±100 the full control effect; potency means the concentration at half of the fitted maximal effect.

SMILES	KB-V1 cytotox	TDP1 cell noCPT	HT1080 IDH1KD tx	HT1080-NT tox	DT40 TDP1 CPT	KB-3-1 cytotox
Cc1cccc(C)c1NC(=O)Cn1c(=O)n(CCC(=O)NCc2ccccc2Cl)c(=O)c2sccc21	?	-4%	nt	nt	-1%	i
Cc1oc2ccc(OCC(N)=O)cc2c1C(=O)OC(C)C	?	?	-27%	-17%	?	23µM*
CCC(=O)N1CCc2cc(S(=O)(=O)NCCC(=O)NCc3ccc(OC)cc3)ccc21	i	?	nt	nt	?	i
O=C(O)Cn1nc(-c2ccccc2)oc1=O	i	-4%	13%	13%	1%	i
C[C@@H]1C[C@H]2C3C[C@H](F)C4=CC(=O)C=CC4(C)[C@@]3(F)[C@@H](O)CC2(C)[C@@]1(O)C(=O)COC(=O)C(C)(C)C (some centres not stated)	nt	?	nt	nt	14%	nt
O=C(OCc1cn([C@H]2CN(C(=O)C3CCCCC3)[C@@H](c3ccc(Cl)cc3)C[C@@H]2O)nn1)c1ccccc1	i	21µM*	-10%	-15%	?	i
COc1ccc(S(=O)(=O)N2CCN(Cc3c[nH]c4ccccc34)CC2)cc1	i	?	-2%	-2%	?	i
Cc1cc2c(c(C)c1CCO[C@@H]1O[C@H](CO)[C@@H](O)[C@H](O)[C@H]1O)C(=O)[C@@H](C)[C@@H]2O	i	5.2µM*	8%	-1%	2.9µM*	?
COCCn1c(C)cc(/C=C2/SC(=O)N(C(C)C(=O)OC)C2=O)c1C (configuration not stated)	i	26µM*	10%	11%	?	i
O=C(/C=C/c1ccccc1)Nc1cc(-c2nc3ccccc3o2)ccc1Cl	i	-25%	nt	nt	?	i
COC(=O)CC1=NN(c2ccccc2)C(=O)/C1=C\c1ccc(OC)cc1	i	?	20%	15%	21µM*	i
Cc1ccc(C)c(OCC(O)CN2CCC(C)CC2)c1C (configuration not stated)	i	21µM*	0%	-1%	?	i
COc1cccc(CN2CC(C(=O)NCCCn3ccnc3C)CCC2=O)c1 (configuration not stated)	i	4%	-4%	-2%	-15%	?
COc1ccc(Oc2nc3c(c(=O)n(C)c(=O)n3C)n2C)cc1	i	-25%	-7%	-10%	?	i
CCc1c(C)nc2cc(-c3cc(OC)cc(OC)c3)nn2c1N1CCCC1	i	23µM*	?	-10%	29µM*	i
COc1ccc(-c2cc3nc(-c4ccc(C)cc4)cc(C(F)(F)F)n3n2)cc1	?	-1%	nt	nt	5%	i
COc1ccc(N2CCC(CNC(=S)Nc3cc(C)cc(C)c3)C2)cc1 (configuration not stated)	i	15µM*	?	?	?	i
CCCn1c(C)cc(=O)c2cc(NC(=O)c3ccccn3)ccc21	?	15µM*	-4%	-7%	?	i
CC1=C(c2ccc(C(C)C)cc2)S(=O)(=O)N=C1N1CCN(c2ccccc2F)CC1	nt	18µM*	nt	nt	?	nt
Clc1ccc(N(CC2CO2)CC2CO2)cc1 (configuration not stated)	?	0.65µM*	-5%	4%	0.46µM*	i
C[C@H](CO)N1C[C@H](C)[C@@H](CN(C)C(=O)Nc2ccc3c(c2)OCO3)Oc2c(NC(=O)c3ccncc3)cccc2C1=O	?	2%	5%	5%	14%	i
CCOC(=O)C1=C(C)N=C2SC(C(=O)OC)=CC(=O)N2C1c1ccc(OC)cc1 (configuration not stated)	?	?	10%	19%	?	?
COc1ccc(-c2ccc3c(c2)c(-c2cccs2)c(-c2cc(OC)cc(OC)c2)n3C)cc1	i	23µM*	-1%	-1%	?	i
CCOc1ccc(NC(C(=O)Nc2cccc(C(C)=O)c2)c2ccccc2)cc1 (configuration not stated)	i	15µM*	1%	-3%	15µM*	i
CCOC(=O)c1c(C)oc2c1cc(NS(=O)(=O)c1ccc(C)cc1)c1ccccc12	i	21µM*	nt	nt	?	i
SMILES	KB-V1 cytotox	TDP1 cell noCPT	HT1080 IDH1KD tx	HT1080-NT tox	DT40 TDP1 CPT	KB-3-1 cytotox
Cc1nc(NCc2ccccc2)sc1C(=O)Nc1ccccc1	?	?	-14%	-4%	-1%	i
c1ccc2c(c1)[nH]c1c(NCC3CCCO3)ncnc12 (configuration not stated)	?	15µM*	?	0%	?	i
Cc1ccc2c(c1)CCCN2C(=O)c1cccs1	16µM*	-2%	?	-21%	-7%	i
O=C(Nc1ccc(F)c(Cl)c1)Nc1nnc([C@@H]2O[C@H](CO)[C@@H](O)[C@H]2O)s1	i	-21%	-1%	-24%	?	i
COc1cc2c(cc1OC)C(COc1ccccc1OC)N(C(=O)C(C)C)CC2 (configuration not stated)	?	-12%	10%	9%	11%	i
CCN1C(=S)N[C@@H](c2ccccc2)C(C(=O)OC)=C1C	i	-26%	8%	1%	?	i
Cc1ccc(C)c(NC(=O)C2CCCN(S(=O)(=O)c3c(C)nn(C)c3C)C2)c1 (configuration not stated)	i	18µM*	-6%	-23%	?	i
CCCC[C@@H](CN[C@H](C)CNC)NCC1CCC(C(C)(C)C)CC1 (some centres not stated)	?	6.5µM*	18µM*	?	5.8µM*	?
Cc1ccc(NC(=O)CN2C(=O)COc3ccc(S(=O)(=O)Nc4ccccc4)cc32)c(C)c1	i	?	nt	nt	?	i
CCOC(=O)c1ccc(NC(=O)CSc2cn(CC(=O)N3CCCC3)c3ccccc23)cc1	nt	18µM*	nt	nt	?	nt
Cc1oc(-c2ccc(C(=O)NCc3ccc(N(C)C)cc3)cc2)nc1COc1ccccc1	i	-26%	nt	nt	3%	i
COc1ccc(Cc2c(-c3cccc(Br)c3)nc3ccc(Cl)cn23)c(C)c1	i	?	1%	-7%	0%	i
CN(C)c1ccc(-c2nc(N(C)Cc3ccco3)c3ccccc3n2)cc1	nt	16µM*	nt	nt	29µM*	nt
